This passage reports outcome and Potency results from PubChem BioAssay (Tox21).

The nature of assay [1]: A CellTox Green Cytotoxicity Assay to monitor cytotoxicity in HepG2 cells - 8 hour (AID 1224890). Also: nearly all actives have a fitted effect of over 45% in size. Summed up:
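First, HepG2 cells (600/well) mixed with reagent were plated; second, after 5 h at 37 C they received compounds via pintool; third, fluorescence was measured at 0 h through 40 h at 8 h intervals.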

Assay [2] concerns the target Estrogen receptor (Homo sapiens) (UniProt P03372). The assay is described as follows: qHTS assay to identify small molecule antagonists of the estrogen receptor alpha (ER-alpha) signaling pathway using the BG1 cell line in the presence of 0.1 nM 17-beta-estradiol (AID 1259244). Also: nearly all actives have a fitted effect of over 50% in size. Summed up:
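Reporter is a stably transfected luciferase under four estrogen responsive elements in VM7Luc4E2 cells expressing native full-length ER-alpha; inhibition of 0.1 nM (final) 17beta-estradiol-driven signal over 22 h is read by luminescence.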
(In general: qHTS replaces the single test concentration by a dilution series.)

The nature of assay [3]: qHTS assay to identify small molecule HDAC inhibitors (AID 1259364).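 Also: wild-type HCT-116 cells with endogenous class I/II HDAC activity; top concentration of the series differs between compounds; nearly all actives have a fitted effect of over 45% in size.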 The essentials:
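Quantitative high-throughput format: overnight-seeded HCT-116 cells got compounds for 2 hr at 37C; HDAC-Glo I/II reagent added, 30 min RT, luminescence measured.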

Assay [4] in a line: qHTS assay to identify small molecule HDAC inhibitors - cell viability counter screen (AID 1259365). Also: series mostly up to about 92 µM; nearly all actives have a fitted effect of over 50% in size. Summed up: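 Wild-type HCT-116 cells, 1,500/well, cultured overnight, then compound-treated 2 h at 37 C. Viability measured as ATP luminescence with CellTiter-Glo after 30 min at room temperature.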
Assay [5] can be described thus: qHTS assay to identify small molecule agonists of the sonic hedgehog signaling (Shh) pathway - cell viability counter screen (AID 1259366). Also: nearly all actives have a fitted effect of over 50% in size. The essentials: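 NIH/3T3-derived Gli1-Luc reporter cells, 2,000 per well, received compound after 4 h and were treated about 23 h at 37C. Viability measured in the same wells by CellTiter-Fluor fluorescence after 1 h.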
A short description of assay [6]: qHTS assay to identify small molecule antagonists of the sonic hedgehog signaling (Shh) pathway - cell viability counter screen (AID 1259367). Also: nearly all actives have a fitted effect of over 55% in size. Summed up:
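Viability was read by CellTiter-Fluor fluorescence in the same wells, reagent added 23 hr into compound treatment and incubated 1 hr at 37C. The 3T3 Gli1-Luc reporter cells (2,000/well) received conditioned medium after compound and ran 24 hr.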

Assay [7] can be described thus: qHTS assay to identify small molecule agonists of the sonic hedgehog signaling (Shh) pathway (AID 1259368; calls by dose curve;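 also: NIH/3T3-derived 3T3Gli1-Luc cells carrying a stable Gli1-driven firefly luciferase reporter; series mostly up to about 92 µM; nearly all actives have a fitted effect of over 15% in size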). Summed up:
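Quantitative high-throughput format using a Gli1-driven firefly luciferase reporter line derived from NIH/3T3 cells. After a 24 hr compound treatment at 37 C and 5% CO2, luminescence reported Gli1 response element activity.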

Assay [8] can be described thus: qHTS assay to identify small molecule antagonists of the sonic hedgehog signaling (Shh) pathway (AID 1259369; calls by dose curve; also: nearly all actives have a fitted effect of over 45% in size). The essentials:
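Stable Gli1-Luc reporter NIH/3T3 clone; quantitative HTS in stimulated mode with conditioned medium. Luminescence measured after 24hr compound treatment at 37 C.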

The target in assay [9] is Estrogen receptor beta (Homo sapiens) (UniProt Q92731). The assay is described as follows: qHTS assay to identify small molecule agonists of the estrogen receptor beta (ER-beta) signaling pathway (AID 1259377; active = well fitted activation curve with a large enough effect in the signal ratio in the repeat runs, not every such curve was filed as active; the % refers to the signal ratio; also: potency is read from the fitted curve at half-maximal effect). The essentials:
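ER-beta-UAS-bla HEK293T cells in medium with 2% charcoal-stripped FBS were exposed to compounds for 16 h at 37C. Beta-lactamase reporter activity was read as fluorescence after 2 h with LiveBLAzer B/G FRET substrate at room temperature.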

Assay [10] can be described thus: qHTS assay to identify small molecule agonists of the androgen receptor (AR) signaling pathway in the presence of an antagonist - cell viability counter screen (AID 1259379).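 Also: MDA-kb2 human breast cancer cells carrying an MMTV luciferase reporter; series mostly up to about 92 µM; nearly all actives have a fitted effect of over 25% in size.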 Summed up: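 Nilutamide-containing (3.0uM final) MDA-kb2 cultures, 3,000 cells/well, were treated with compounds across 15 concentrations. After 16 hr at 37C with no CO2, cell viability was determined by CellTiter-Fluor fluorescence in the luciferase assay wells.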

Assay [11] is described as follows: qHTS assay to identify small molecule agonists of the estrogen receptor beta (ER-beta) signaling pathway - cell viability counter screen (AID 1259380). Also: nearly all actives have a fitted effect of over 30% in size. Summed up:
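Steps: plate ER-beta-UAS-bla HEK293T cells, rest 6 hr; add compounds in DMSO; incubate 16 hr at 37C, 5% CO2; add FRET substrate 2 hr; add CellTiter-Glo, wait 30 min at room temperature; read luminescence.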

Assay [12] is described as follows: qHTS assay to identify small molecule antagonists of the estrogen receptor beta (ER-beta) signaling pathway - cell viability counter screen (AID 1259382).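 Also: HEK293T cells carrying ER-beta-UAS-bla reporter stimulated with estradiol; series mostly up to about 92 µM; nearly all actives have a fitted effect of over 55% in size.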 The essentials:
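Viability is scored by CellTiter-Glo luminescence (30 min, room temperature) in ER-beta-UAS-bla HEK293T wells already read for reporter fluorescence. Compound exposure lasts 16 hr at 37C alongside 1nM 17-beta-estradiol in charcoal-stripped serum medium.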

Assay [13] in a line: qHTS assay to identify small molecule agonists or antagonists of the thyroid stimulating hormone receptor (TSHR) signaling pathway - wild type cell line counter screen (AID 1259384; calls by dose curve). Summed up:
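Counter screen in untransfected Hek293: compounds (15-point titration, triplicate) plus phosphodiesterase inhibitor Ro20-1724 added after 18 h plating; 30 min RT. Intracellular cAMP via competitive d2/cryptate immunoassay, 1 h incubation.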

A short description of assay [14]: qHTS assay to identify small molecule antagonists of the androgen receptor (AR) signaling pathway using the MDA cell line in the presence of 0.5 nM R1881 - cell viability counter screen (AID 1259242). Also: nearly all actives have a fitted effect of over 45% in size. Summed up:
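qHTS format. MDA-kb2 (MMTV-luc, AR/GR responsive) + cpd + 0.5 nM R1881 final, 16 hr 37C/0% CO2 → CellTiter-Fluor 30 min → fluorescence intensity.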

The target of assay [15] is Estrogen receptor (Homo sapiens) (UniProt P03372). The assay is described as follows: qHTS assay to identify small molecule agonists of the estrogen receptor alpha (ER-alpha) signaling pathway in the presence of an antagonist (AID 1259383; calls by dose curve; also: top concentration of the series differs between compounds; nearly all actives have a fitted effect of over 15% in size). Summed up: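 Readout was ERE-driven luciferase luminescence in VM7Luc4E2 cells, which express full-length ER-alpha endogenously. Compounds were tested at 15 concentrations for 22hr alongside 10.0nM ICI-182,780 (final concentration).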

Assay [16] in a line: qHTS assay to identify small molecule phospholipidosis (PLD) inducers (AID 1259344; active = well fitted curve in the direction sought with a large enough effect; an effect the other way counts as inactive or inconclusive). Summed up:
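Phospholipid accumulation was scored by imaging: fixed, Hoechst-counterstained HepG2 cells stained with LipidTOX Red after 24 h compound exposure at 37 C. Read-outs were pit count and pit intensity per well or per cell, with amiodarone and DMSO controls.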

The target in assay [17] is Estrogen receptor beta (Homo sapiens) (UniProt Q92731). Put plainly: qHTS assay to identify small molecule antagonists of the estrogen receptor beta (ER-beta) signaling pathway (AID 1259378; active = well fitted inhibition curve with a large enough effect in the signal ratio in the repeat runs, not every such curve was filed as active; the % refers to the signal ratio). Summed up:
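Antagonist mode: compounds added to beta-lactamase reporter HEK293T ER-beta-UAS cells stimulated with E2 (1nM final), 16 hr at 37C. LiveBLAzer B/G FRET substrate, 2 hours room temperature, fluorescence read-out.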

Inconclusive results are not listed. More than one record can exist for a structure, and the calls need not agree. Activity calls are given as the source filed them. Unless noted, calls follow the shape of the dose curve; as a rule, active = well fitted curve in the direction sought with a large enough effect in the repeat runs; inconclusive = weak or mixed curves; inactive = no such curve, though single readings can be large; an effect the other way counts as inactive or inconclusive.

Estrogen receptor beta (Homo sapiens), sequence (Q92731 whole entry, looked up): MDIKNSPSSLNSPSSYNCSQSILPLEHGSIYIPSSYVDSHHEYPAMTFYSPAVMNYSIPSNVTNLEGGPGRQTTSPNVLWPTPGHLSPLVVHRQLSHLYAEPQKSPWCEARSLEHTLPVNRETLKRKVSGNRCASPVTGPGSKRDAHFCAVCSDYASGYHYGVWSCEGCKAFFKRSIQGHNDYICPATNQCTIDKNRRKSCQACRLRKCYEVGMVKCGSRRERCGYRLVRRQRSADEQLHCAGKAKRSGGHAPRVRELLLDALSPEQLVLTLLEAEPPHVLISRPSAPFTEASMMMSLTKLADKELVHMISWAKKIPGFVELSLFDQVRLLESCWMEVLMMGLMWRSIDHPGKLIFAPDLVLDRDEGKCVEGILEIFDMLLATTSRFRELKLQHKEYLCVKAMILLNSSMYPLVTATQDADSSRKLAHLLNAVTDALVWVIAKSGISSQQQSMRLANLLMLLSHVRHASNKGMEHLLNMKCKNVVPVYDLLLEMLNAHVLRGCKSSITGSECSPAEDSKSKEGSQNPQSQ
Estrogen receptor (Homo sapiens), sequence (P03372 whole entry, looked up): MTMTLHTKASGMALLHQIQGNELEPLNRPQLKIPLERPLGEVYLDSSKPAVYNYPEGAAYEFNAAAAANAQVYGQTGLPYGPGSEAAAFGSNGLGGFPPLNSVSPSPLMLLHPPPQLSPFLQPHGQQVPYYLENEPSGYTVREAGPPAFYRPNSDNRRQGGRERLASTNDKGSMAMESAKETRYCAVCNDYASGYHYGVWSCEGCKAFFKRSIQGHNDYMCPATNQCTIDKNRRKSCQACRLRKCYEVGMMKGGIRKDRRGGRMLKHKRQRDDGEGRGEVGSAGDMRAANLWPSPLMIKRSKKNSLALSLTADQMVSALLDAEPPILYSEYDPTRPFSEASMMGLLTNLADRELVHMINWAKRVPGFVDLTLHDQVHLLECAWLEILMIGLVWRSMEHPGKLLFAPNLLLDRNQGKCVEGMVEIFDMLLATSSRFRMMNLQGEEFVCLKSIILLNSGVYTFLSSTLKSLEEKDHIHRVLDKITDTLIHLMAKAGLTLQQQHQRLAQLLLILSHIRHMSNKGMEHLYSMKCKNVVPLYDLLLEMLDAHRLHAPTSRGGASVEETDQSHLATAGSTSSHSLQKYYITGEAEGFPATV

For the compound `C=CC(C)CCCC(C)(C)O` (configuration not stated), the outcome in assay [1], in assay [4], in assay [7], in assay [12] and in [13] was inactive. For the same compound, the Potency entry in assay [2], in assay [3], in [5], in assay [6], in assay [8] and in [10] was “inactive” each time. In assay [11], the Potency entry was “inactive”. In [9], the Potency is 54.4 µM (active) and inactive.
With `O=C1CCCC1`, the call in assay [1], in assay [4], in assay [7] and in [12] was inactive. Also, the Potency result in assay [14], in assay [2], in assay [3], in [5], in [6] and in assay [9] was “inactive” throughout. The Potency result in assay [10] and in assay [11] was “inactive” throughout.
Consider `O=[N+]([O-])c1ccc2nc[nH]c2c1`, for which the compound was called inactive in [1], in [4], in assay [7], in [12] and in assay [13]. The Potency entry in assay [14], in [2], in assay [3], in assay [5], in [6] and in [8] was “inactive” in each case. In addition, the Potency result in assay [9], in assay [10], in [11] and in [15] was “inactive” in each case.
Take `CC(C)(C#N)c1cc(Cn2cncn2)cc(C(C)(C)C#N)c1`: the call in assay [1], in assay [16], in assay [4], in [7] and in assay [12] was inactive. Moreover, the Potency result in [14], in assay [3], in assay [5], in assay [6], in [8] and in assay [9] was “inactive” each time. The Potency entry in [10] and in assay [11] was “inactive” each time.
As to `Clc1ccccn1`, the compound was called inactive in assay [1], in assay [4], in assay [7], in [12] and in assay [13]. In addition, the Potency entry in assay [14], in assay [3], in assay [5], in assay [6], in [8] and in assay [9] was “inactive” throughout. Also, the Potency entry in assay [17], in [10] and in assay [11] was “inactive” throughout.
For the compound `CC(C)(C)c1cc(Cc2cc(C(C)(C)C)c(O)c(C(C)(C)C)c2)cc(C(C)(C)C)c1O`, the outcome in assay [1], in assay [4], in assay [7], in assay [12] and in [13] was inactive. Further, the Potency entry in assay [2], in assay [3], in assay [5], in [6], in assay [9] and in [10] was “inactive” throughout. Besides, the Potency entry in assay [11] and in [15] was “inactive” each time.
As for `NCCN1CCNCC1`, the result in assay [1], in assay [4], in [7], in [12] and in assay [13] was inactive. The Potency entry in [14], in assay [2], in assay [3], in [5], in assay [6] and in [8] was “inactive” throughout. Moreover, the Potency entry in assay [9], in [10], in assay [11] and in assay [15] was “inactive” throughout.
With `COc1ccc([N+](=O)[O-])cc1N`, the compound was classed as inactive in assay [1], in [4], in assay [7] and in assay [12]. In addition, the Potency entry in assay [2], in assay [3], in assay [5], in [6], in assay [8] and in assay [9] was “inactive” throughout. In addition, the Potency result in assay [17], in [10], in assay [11] and in [15] was “inactive” each time.
Take `CCOCC(=O)O`: the compound was called inactive in assay [1], in assay [4], in [7], in assay [12] and in assay [13]. The Potency result in assay [14], in assay [2], in assay [3], in [5], in [6] and in assay [8] was “inactive” throughout. In addition, the Potency entry in assay [10] and in [11] was “inactive” in each case.
